Experimental data published in PubChem BioAssay (NCI).
About 83,000 compounds went through this panel and 20% of them were active in at least one assay; those are over-represented in the sample as a whole.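 Interpretation: 100, growth as untreated; towards 0, rising growth inhibition; 0, no net growth; 0 to -100, cell death. Compounds scoring below 10 were considered active.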 The source made the active and inactive calls.

Assays:
Test in all cases: NCI-60 one-dose screen, 48 h (100 = growth as untreated, 0 = no growth, -100 = all killed)
Conditions in all cases: 10 µM unless noted
[1] = test system: SK-MEL-2 melanoma
[2] = test system: SN12C renal
[3] = test system: UO-31 renal
[4] = test system: TK-10 renal
[5] = test system: ACHN renal
[6] = test system: CAKI-1 renal
[7] = test system: A498 renal
[8] = test system: CCRF-CEM leukemia
[9] = test system: MOLT-4 leukemia
[10] = test system: SR leukemia
[11] = test system: RPMI-8226 leukemia
[12] = test system: OVCAR-8 ovarian
[13] = test system: OVCAR-5 ovarian
[14] = test system: OVCAR-4 ovarian
[15] = test system: SK-OV-3 ovarian
[16] = test system: IGROV1 ovarian
[17] = test system: OVCAR-3 ovarian
[18] = test system: HS 578T breast
[19] = test system: NCI/ADR-RES ovarian
[20] = test system: EKVX NSCLC

Measured: growth

O=C1Nc2ccccc2/C1=C/C(=N/c1nnc(-c2ccc(Cl)cc2)s1)c1ccccc1
active: [3] -69.2% | [4] -36.4% | [5] -71.4% | [8] -42.7% | [9] -26.4% | [10] -27.6% | [11] -14.4% | [17] -70.1%
inactive: [1] 97.2% | [2] 35.5% | [6] 15% | [7] 104% | [12] 10.4% | [13] 72.6% | [14] 57.3% | [15] 75.9% | [16] 21% | [18] 80.1% | [19] 41%

O=C1Nc2ccccc2/C1=C/C(=N/c1nnc(-c2ccccc2)s1)c1ccccc1
inactive: [1] 97.4% | [2] 41.8% | [7] 106% | [12] 36.8% | [13] 78.9% | [14] 59.2% | [15] 87.3% | [16] 19.7% | [18] 106% | [19] 46.2%
active: [3] -87.2% | [4] -39.7% | [5] -54.8% | [6] -10.2% | [8] -45% | [9] -24.2% | [10] -23% | [11] -17.5% | [17] -20.2%

CCN(CC)CC(C)(C)C(=O)/C=C/c1ccccc1
inactive: [1] 99.9% | [20] 26.7% | [2] 41.1% | [4] 91.5% | [5] 43.1% | [6] 49.7% | [7] 68.4% | [9] 19.1% | [11] 39.4% | [12] 76.6% | [13] 52.4% | [14] 63.3% | [15] 74.8% | [17] 37.7% | [18] 75.5% | [19] 46.8%

CCCN(CCC)CN(CCC)CCC
inactive: [1] 108% | [20] 98.8% | [3] 84.8% | [4] 106% | [5] 102% | [6] 96.3% | [9] 97.1% | [10] 101% | [11] 99.9% | [12] 105% | [13] 102% | [14] 117% | [15] 102% | [17] 92.1% | [18] 98.8% | [19] 105%

O=C(Nc1cccc2c1C(=O)c1cccc(Nc3cccc4c3C(=O)c3cccc(NC(=O)c5ccccc5)c3C4=O)c1C2=O)c1ccccc1
inactive: [1] 109% | [20] 125% | [3] 86.3% | [4] 108% | [5] 104% | [6] 99.1% | [7] 121% | [8] 89.5% | [9] 104% | [10] 101% | [11] 107% | [12] 96.1% | [13] 114% | [14] 118% | [15] 101% | [16] 75.6% | [17] 123% | [19] 105%

COc1c(C2CC(=O)Nc3c2cnn3Cc2ccco2)cc2c(c1OC)OCO2 (stereo not drawn)
active: [7] -2.53% | [9] 1.51% | [10] 2.13% | [11] -1.94% | [15] -9.03% | [17] -35.9% | [19] 4.88%
inactive: [1] 46.3% | [2] 32.5% | [3] 59.4% | [4] 73.9% | [5] 40.2% | [6] 36.9% | [8] 10.1% | [12] 18% | [13] 40.8% | [14] 39.2% | [16] 52.8% | [18] 30.4%

CN1CCCCC1CCN1c2ccccc2Sc2ccc(Br)cc21 (stereo not drawn)
active: [10] -32%
inactive: [1] 69.5% | [2] 73.3% | [3] 32.9% | [4] 72.3% | [5] 58.7% | [6] 55.6% | [7] 66.7% | [8] 32.6% | [9] 30.3% | [11] 46% | [12] 62.3% | [13] 85.9% | [14] 59.4% | [15] 69.6% | [16] 35.9% | [17] 77.9% | [18] 81% | [19] 73.2%

COC1C/C(=N\O)C2OC(c3ccccc3)OCC2O1 (stereo not drawn)
inactive: [1] 93.3% | [2] 104% | [3] 87.2% | [4] 112% | [5] 108% | [6] 97.9% | [7] 89.9% | [8] 96.1% | [9] 97.6% | [10] 109% | [11] 104% | [12] 114% | [13] 109% | [14] 104% | [15] 100% | [16] 109% | [17] 110% | [18] 106% | [19] 103%

CN1CCCCC1CCN1c2ccccc2Sc2ccc(Cl)cc21 (stereo not drawn)
inactive: [1] 71.2% | [2] 71.8% | [3] 30.1% | [4] 69.3% | [5] 58.2% | [6] 59.9% | [7] 74.9% | [8] 39.3% | [9] 41% | [11] 56.5% | [12] 63% | [13] 91.8% | [14] 57.1% | [15] 59.1% | [16] 45.5% | [17] 81.6% | [18] 72.5% | [19] 72.9%
active: [10] -22.5%

COc1ccc(/C=N\NC(=O)c2ccncc2)cc1O
inactive: [1] 90.8% | [2] 96.7% | [3] 77.8% | [4] 102% | [5] 102% | [6] 90.4% | [7] 108% | [8] 99.3% | [9] 95.6% | [10] 95.7% | [11] 104% | [12] 98.5% | [13] 110% | [14] 87.8% | [15] 87.8% | [16] 98.4% | [17] 104% | [18] 110% | [19] 102%

C=CC[N+]1(CCO)CCN=C1CCCCCCCCCCCCC (stereo not drawn)
active: [1] -64.2% | [20] -29.4% | [3] -60.7% | [4] -87% | [5] -91.9% | [6] -47.7% | [8] -40.6% | [9] -42.6% | [10] -39.7% | [11] -39.5% | [12] -74.3% | [13] -94.9% | [14] -25.9% | [15] -48.6% | [16] -82% | [17] -84.4% | [18] -36.5% | [19] -62%
inactive: [7] 82.6%

CCN(CC)Cc1cc(Nc2c3ccc(Cl)cc3nc3c(C)cccc23)ccc1O
active: [1] -73.2% | [20] -40.4% | [3] -96.8% | [4] -60.5% | [5] -86.4% | [6] -41.1% | [7] -48% | [8] 4.19% | [9] -3.97% | [10] -18.9% | [11] -14.6% | [12] -42.6% | [13] -37.7% | [14] -96% | [15] -10.3% | [16] -49.3% | [17] -71.6% | [18] -24.4% | [19] -49.8%

CCCCNC(=O)NS(=O)(=O)c1ccc(N2N=C(c3cc(C)ccc3C)CC2c2cc(OC)c(OC)c(OC)c2)cc1 (stereo not drawn)
inactive: [1] 54.9% | [2] 73.7% | [3] 32.2% | [4] 74.5% | [5] 63.6% | [6] 39% | [7] 34.6% | [8] 55.1% | [9] 30.9% | [10] 12.7% | [11] 28.3% | [12] 53.2% | [13] 95.9% | [14] 77.7% | [15] 68% | [16] 41.4% | [17] 53.3% | [19] 30.3%

O=C1Nc2ccc(Br)cc2C12CC(c1ccccc1)=NN2 (stereo not drawn)
inactive: [1] 74.9% | [2] 61.7% | [3] 48.4% | [4] 77.8% | [5] 49.1% | [6] 51.5% | [7] 46.4% | [8] 32.3% | [9] 36.3% | [10] 12.5% | [11] 28.3% | [12] 61% | [13] 82% | [14] 67.5% | [15] 48.4% | [17] 24.1% | [18] 47% | [19] 40.8%

COc1cc(C2CC(=O)Nc3c2c(C)nn3-c2nc3ccccc3[nH]2)cc(OC)c1OC (stereo not drawn)
active: [9] -42.5%
inactive: [1] 106% | [2] 91.3% | [3] 96.8% | [4] 109% | [5] 102% | [6] 114% | [7] 78.2% | [8] 32% | [10] 83.8% | [11] 108% | [12] 103% | [13] 103% | [14] 107% | [15] 111% | [17] 115% | [18] 94.5% | [19] 98.7%

CCCCCCCCOC(=O)CC[C@@H](C)[C@H]1CC[C@H]2[C@@H]3[C@H](OC(=O)CCN)C[C@@H]4C[C@H](OC(=O)CCN)CC[C@]4(C)[C@H]3C[C@H](OC(=O)CCN)[C@]12C
active: [8] -37.5% | [10] -12.9%
inactive: [1] 126% | [2] 77.6% | [3] 105% | [4] 136% | [5] 96.2% | [6] 108% | [7] 131% | [9] 26.1% | [11] 77.8% | [12] 69.5% | [13] 92.1% | [14] 75.7% | [15] 90.9% | [16] 77.2% | [17] 108% | [18] 79.5% | [19] 101%

O=c1c2cccc3c(Nc4ccccn4)ccc(c32)c2nc3ccccc3n12
inactive: [1] 80.5% | [2] 71.7% | [3] 46.6% | [4] 65.8% | [5] 76.1% | [6] 51.8% | [7] 92.3% | [8] 51.8% | [9] 61.8% | [10] 10.2% | [11] 49% | [12] 75.4% | [13] 83.3% | [14] 69.1% | [15] 89.1% | [16] 56.6% | [17] 70% | [18] 111% | [19] 74.6%
